The record followed here is the supplement of paper PMC6555819.

For one assay, the system named is RARb homodimer (NR concentration 270 nM). Kind of assay: PBM binding z-score (relative to random genomic background probes); higher = stronger binding; sequences stand for … in GC…GCGATTGACAGCGTAGAATGAAGG
Put shortly: (§1)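 Antibodies against each partner of ligand-free nuclear receptor dimers (one per run) detected binding on custom Agilent 4×180K protein-binding microarrays after 1 h incubation. The double-stranded probes had 34-nt variable regions carrying direct-repeat seeds, single-nucleotide variants, half-site ablations and random human genomic background sequences. Binding z-scores, from regression-normalized fluorescence, use the random background probes as reference.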
Regarding ACTCGGAGGACAAAGGTCAGAGCAACGCCAGTGA, the PBM binding z-score stood at 4.24.

Turning to GCTGCTAGGTCAACTGATTGTCAGCTAAAGCTCG, the PBM binding z-score came to 3.35.

For GCGACTGGGGCAAAGCAAGTTACCATAAGGTTGG, the PBM binding z-score worked out at 0.158.

AGAATGAGGTTAATAAGATCAGGGAATTGCGGTC had a PBM binding z-score of 0.992.

ATCCCTAGGTAAAGATAGTTCAGTGAATGCAAAT displayed a PBM binding z-score of 1.19.

On to CTTCGGAGGACAGAAGGTCAGAGCTGTCCGCTTT, for which the PBM binding z-score was determined as 3.32.

Regarding CCAGACAGGTGTAAGGTAACTCAGTCTGGTACGC, the PBM binding z-score was -0.201.

CAAACTAGGTCCAGGTCAAAGTCGGTTTGTGCCA had a PBM binding z-score of 3.03.

CCTAGTTGGTCGAGGTCACACACGCTATAGGTAC: the PBM binding z-score amounted to 3.98.

Consider TCTTGTTGATCAGCAGGTTAAGAAAGCTGGCCAA, for which the PBM binding z-score turned out to be 0.158.

The sequence CGTCAAAGTTCAAGATAACGTAACAGAAAGCAGC registered a PBM binding z-score of 3.44.

Turning to CAAACTAGGCCAAAGGTCAAAGTCGAGCCAACCA, the PBM binding z-score stood at 4.89.

For TCTCGGAGGACACGAAAGGTCGGAGCTCGACATC, the PBM binding z-score was determined as 2.87.

Regarding CGTCCAAGGTCTGCAGGTCAGTGAAAGCGACGTG, the PBM binding z-score was 2.06.

Take CCAGACAGGTGGAAGGTAACTCAGTCTGGTACGC: the PBM binding z-score was 0.0116.

Take ACAGACAGGAGATGAAGGTAACTCAGGCTATCAT: the PBM binding z-score was 0.465.

Turning to CCAGACAGGCGAAAGGTAACTCAGTCTGGTACGC, the PBM binding z-score was -0.261.

On to CGTCCAAGGTCAATGCTAGGTCAGTGTAAGCATT, for which the PBM binding z-score was 5.02.

In a further assay the test system is RARg:RXRa (NR concentration 270 nM, RXRa partner concentration 90 nM). The assay is described as above. The procedure, abridged:
as §1
Take AATATTAGTTGAGACGAGGGCAACCGATAGGTTG: the PBM binding z-score worked out at 0.902.

Take TCGAGTAGGTTAGGGTCATTCAGAATGGCGTCGA: the PBM binding z-score is 3.8.

The sequence TAGCCTAGGTAATTCAGGGGCCAGTATAGAAAGC yielded a PBM binding z-score of 0.386.

For CAAACTAGGTCAAGGTCGAAGTCGGTTTGTGCCA, the PBM binding z-score worked out at 4.38.

On to AATACACGGTCATCGTAGGCCAGAGTACGCACAG, for which the PBM binding z-score was determined as 2.06.

Sequence CGGACTAGGTCAAGGACAGTGAATCTCCGCACGC yielded a PBM binding z-score of 3.54.

CATACAGGGTCAGCTACGCCAGAGTAGGGACGGC returned a PBM binding z-score of 4.44.

With AGAACGAGGGCGCGCTGAGTTGATAGCAGAGTAG, the PBM binding z-score turned out to be 0.211.

In the case of CGTCAAAGTTCAACTAGGGTAACGTAAAGCACGC, the PBM binding z-score stood at 5.87.

In turn, GCTCGGAGGAAAAGGTCAGAGCTTTGTCCGTAGA came in with a PBM binding z-score of 4.34.

As to CCTTACGTGTCAAGGTTATAGCACGGGTGGTACG, the PBM binding z-score came out at 1.34.

As to CCTCCTAGGTCAATGGTCAGCTAAAGCAGCTCGC, the PBM binding z-score is 3.66.

With CCGACTGGGGCATAAAGGTTACCATACCATCCGG, the PBM binding z-score was found to be 1.92.

Sequence TCTGCTAGGTCAGTTGGTCAGCTACCGAGCTGCC registered a PBM binding z-score of 2.45.

Turning to GCTTGTAGATCAGGGTTAAGAAAGACTAAGCTAA, the PBM binding z-score is 0.416.

On to TGATATAGGTAATACAGGTGAAAGTCGGCATCTA, for which the PBM binding z-score stood at 0.793.

TCTTGTAGATCAGCATGTTAAGAAAGCTGGCCAA had a PBM binding z-score of -0.255.

The sequence CGAACTAGGTTATTGACAGGACAGTGAATAGTAA gave a PBM binding z-score of 1.04.

The sequence ATCGAAAGGTCGACGAGGTGACTATACACCGTTT registered a PBM binding z-score of 4.44.

For the sequence GCTGCTAGGTCAGGGTGGTCAGCTAACGGGTACG, the PBM binding z-score is 2.91.

As for ACTAGCAGGCCCAGTTTGGGTCACTCAAACAAAG, the PBM binding z-score worked out at 0.324.

AGAATGAGGTTACCAAATATCAGGGAAACGCTTG returned a PBM binding z-score of 1.91.

ACTCGGAGGACAAAGGTCAGAGCAACGCCAGTGA displayed a PBM binding z-score of 6.11.

In the case of GCTGCTAGGTCAACTGATTGTCAGCTAAAGCTCG, the PBM binding z-score came out at 4.28.

GCGACTGGGGCAAAGCAAGTTACCATAAGGTTGG gave a PBM binding z-score of 0.0953.

With AGAATGAGGTTAATAAGATCAGGGAATTGCGGTC, the PBM binding z-score was 1.32.

ATCCCTAGGTAAAGATAGTTCAGTGAATGCAAAT had a PBM binding z-score of 0.428.

As for CTTCGGAGGACAGAAGGTCAGAGCTGTCCGCTTT, the PBM binding z-score is 3.58.

CCAGACAGGTGTAAGGTAACTCAGTCTGGTACGC registered a PBM binding z-score of -0.0982.

As to CAAACTAGGTCCAGGTCAAAGTCGGTTTGTGCCA, the PBM binding z-score was 2.6.

CCTAGTTGGTCGAGGTCACACACGCTATAGGTAC registered a PBM binding z-score of 4.6.

TCTTGTTGATCAGCAGGTTAAGAAAGCTGGCCAA displayed a PBM binding z-score of -0.129.

As to CGTCAAAGTTCAAGATAACGTAACAGAAAGCAGC, the PBM binding z-score was found to be 5.28.

CAAACTAGGCCAAAGGTCAAAGTCGAGCCAACCA displayed a PBM binding z-score of 6.83.

Sequence TCTCGGAGGACACGAAAGGTCGGAGCTCGACATC yielded a PBM binding z-score of 2.45.

CGTCCAAGGTCTGCAGGTCAGTGAAAGCGACGTG had a PBM binding z-score of 1.26.

CCAGACAGGTGGAAGGTAACTCAGTCTGGTACGC: the PBM binding z-score is -0.129.

For ACAGACAGGAGATGAAGGTAACTCAGGCTATCAT, the PBM binding z-score turned out to be 0.0751.

CCAGACAGGCGAAAGGTAACTCAGTCTGGTACGC displayed a PBM binding z-score of 0.0389.

For CGTCCAAGGTCAATGCTAGGTCAGTGTAAGCATT, the PBM binding z-score came out at 7.55.

In another assay the test system is RARg homodimer (NR concentration 270 nM). Described as above. The procedure, abridged:
as §1
Consider AATATTAGTTGAGACGAGGGCAACCGATAGGTTG, for which the PBM binding z-score stood at 0.922.

On to TCGAGTAGGTTAGGGTCATTCAGAATGGCGTCGA, for which the PBM binding z-score is 2.8.

As for TAGCCTAGGTAATTCAGGGGCCAGTATAGAAAGC, the PBM binding z-score was -0.0521.

Consider CAAACTAGGTCAAGGTCGAAGTCGGTTTGTGCCA, for which the PBM binding z-score is 5.12.

With AATACACGGTCATCGTAGGCCAGAGTACGCACAG, the PBM binding z-score came to 2.76.

As for CGGACTAGGTCAAGGACAGTGAATCTCCGCACGC, the PBM binding z-score amounted to 4.28.

With CATACAGGGTCAGCTACGCCAGAGTAGGGACGGC, the PBM binding z-score turned out to be 4.43.

In turn, AGAACGAGGGCGCGCTGAGTTGATAGCAGAGTAG yielded a PBM binding z-score of 0.0624.

Take CGTCAAAGTTCAACTAGGGTAACGTAAAGCACGC: the PBM binding z-score came to 6.62.

The sequence GCTCGGAGGAAAAGGTCAGAGCTTTGTCCGTAGA registered a PBM binding z-score of 4.89.

CCTTACGTGTCAAGGTTATAGCACGGGTGGTACG had a PBM binding z-score of 1.35.

The sequence CCTCCTAGGTCAATGGTCAGCTAAAGCAGCTCGC returned a PBM binding z-score of 4.2.

The sequence CCGACTGGGGCATAAAGGTTACCATACCATCCGG registered a PBM binding z-score of 1.79.

As for TCTGCTAGGTCAGTTGGTCAGCTACCGAGCTGCC, the PBM binding z-score is 3.07.

As to GCTTGTAGATCAGGGTTAAGAAAGACTAAGCTAA, the PBM binding z-score is 0.152.

TGATATAGGTAATACAGGTGAAAGTCGGCATCTA: the PBM binding z-score worked out at 0.583.

As to TCTTGTAGATCAGCATGTTAAGAAAGCTGGCCAA, the PBM binding z-score is -0.411.

In turn, CGAACTAGGTTATTGACAGGACAGTGAATAGTAA displayed a PBM binding z-score of 0.618.

In turn, ATCGAAAGGTCGACGAGGTGACTATACACCGTTT registered a PBM binding z-score of 4.48.

Turning to GCTGCTAGGTCAGGGTGGTCAGCTAACGGGTACG, the PBM binding z-score turned out to be 3.73.

ACTAGCAGGCCCAGTTTGGGTCACTCAAACAAAG returned a PBM binding z-score of 0.28.

The sequence AGAATGAGGTTACCAAATATCAGGGAAACGCTTG came in with a PBM binding z-score of 1.86.

In the case of ACTCGGAGGACAAAGGTCAGAGCAACGCCAGTGA, the PBM binding z-score stood at 5.43.

Sequence GCTGCTAGGTCAACTGATTGTCAGCTAAAGCTCG showed a PBM binding z-score of 4.95.

In turn, GCGACTGGGGCAAAGCAAGTTACCATAAGGTTGG yielded a PBM binding z-score of 0.244.

Turning to AGAATGAGGTTAATAAGATCAGGGAATTGCGGTC, the PBM binding z-score came out at 1.09.

Turning to ATCCCTAGGTAAAGATAGTTCAGTGAATGCAAAT, the PBM binding z-score was 0.526.

As to CTTCGGAGGACAGAAGGTCAGAGCTGTCCGCTTT, the PBM binding z-score was determined as 3.53.

CCAGACAGGTGTAAGGTAACTCAGTCTGGTACGC had a PBM binding z-score of -0.292.

CAAACTAGGTCCAGGTCAAAGTCGGTTTGTGCCA yielded a PBM binding z-score of 2.27.

Consider CCTAGTTGGTCGAGGTCACACACGCTATAGGTAC, for which the PBM binding z-score came out at 4.42.

Sequence TCTTGTTGATCAGCAGGTTAAGAAAGCTGGCCAA registered a PBM binding z-score of -0.598.

In turn, CGTCAAAGTTCAAGATAACGTAACAGAAAGCAGC displayed a PBM binding z-score of 6.09.

Regarding CAAACTAGGCCAAAGGTCAAAGTCGAGCCAACCA, the PBM binding z-score came to 5.59.

TCTCGGAGGACACGAAAGGTCGGAGCTCGACATC showed a PBM binding z-score of 2.91.

In turn, CGTCCAAGGTCTGCAGGTCAGTGAAAGCGACGTG had a PBM binding z-score of 1.8.

CCAGACAGGTGGAAGGTAACTCAGTCTGGTACGC showed a PBM binding z-score of -0.15.

Regarding ACAGACAGGAGATGAAGGTAACTCAGGCTATCAT, the PBM binding z-score stood at 0.419.

Sequence CCAGACAGGCGAAAGGTAACTCAGTCTGGTACGC came in with a PBM binding z-score of -0.491.

Regarding CGTCCAAGGTCAATGCTAGGTCAGTGTAAGCATT, the PBM binding z-score came to 7.
